Compound activity as filed in PubChem BioAssay.
PMP22 txn prim – PMP22 gene transcription modulation. S16 Pmp22-F2sN Schwann cells, FLuc/NLuc coincidence luminescence, 24 h. Potency, µM (titrated, usually from 57.5 µM), most hits filed as inhibitors. 2% of 43,000 active. AID 1508649; active means clear falling dose curves in both reporters; inconclusive means both reporters move, but less clearly or upward; inactive means either reporter flat; the % is the NLuc reporter signal
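Luminescent read-out of sequential FLuc and NLuc signals from a reporter embedded in the Pmp22 3' UTR of S16 Schwann cells, taken after 24 h compound exposure at 37C; compounds reducing both signals score as inhibitors of expression.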
mTORC1 inh – mTORC1 pathway inhibition measured by phospho-rpS6 | AID 493208 | Tsc2-/- p53-/- MEF, phospho-rpS6 immunofluorescence/PI, 24 h | Potency, µM (series often up to 38.3 µM), actives largely listed as inhibitors | 0.78% of 44,000 active; further: nearly all actives have a fitted effect of over 50% in size
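Tsc2-/-, p53-/- MEFs (empty-vector stable line) in DMEM + 10% FBS were treated with compounds 24 h at 37 degree Celsius, fixed, and immunostained for phospho-rpS6 (Alexa-488) with propidium iodide counterstain. Laser-scanning cytometry gave % positive cells, normalized against 7.5 nM rapamycin and DMSO.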
OvCa metastasis – inhibitors of ovarian cancer cell adhesion and invasion in omental model; SKOV3ip1-GFP adhesion/invasion on 3D omental model, fluorescence; 0.1% of 46,000 active; Potency, µM (titrated, usually from 45.8 µM), usual class: inhibitors; further: nearly all actives have a fitted effect of over 65% in size
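Primary human omental fibroblast/mesothelial 3D culture pre-formed 48 h. SKOV3ip1-GFP cells added with compounds (0.36-46 umol/L), incubated 2 h RT/16 h 37 C, fixed; GFP cells quantified at 488/509 nm.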
p53null 32C tox – kills p53 null cells at the permissive temperature. H1299-neo p53 null cells, ATP luminescence, 24 h, 32C. Potency, µM (series often up to 46.1 µM), actives largely listed as cytotoxic. 0.62% of 55,000 active; further: nearly all actives have a fitted effect of over 55% in size
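H1299-neo (p53-null) cells, 600/well, were pre-incubated overnight at 37C, then exposed to compounds at up to 46 uM for 24 hr at 32C. Viability was measured as ATP content by luminescence, and AC50 values came from Hill fits.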
p53null 39C tox – kills p53 null cells at the nonpermissive temperature. H1299 p53-null (neo) cells, 39C, ATPlite viability, 24 h. Potency, µM (doses to about 46.1 µM), most hits filed as cytotoxic. 0.97% of 55,000 active; further: nearly all actives have a fitted effect of over 50% in size
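ATP-luminescence viability readout (ATPlite, 20 min RT) after 24 hr compound treatment at 39C of H1299-neo or H1299-p53A138V cells; titration up to 46 uM; normalized to DMSO and 100 uM tamoxifen; Hill-fit AC50.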
S16 viability – S16 Schwann cell cytotoxicity; S16 Pmp22-F2sN Schwann cells viability, CellTiter-Glo, 24 h; Potency, µM (top dose mostly 57.5 µM), usual class: cytotoxic; 0.48% of 43,000 active; AID 1508642; further: nearly all actives have a fitted effect of over 65% in size
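Used to flag compounds lowering reporter output through toxicity, this quantitative HTS measures ATP-based CellTiter-Glo luminescence in S16 Pmp22-F2sN Schwann cells after 24 h compound exposure at 37C.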
Of the large screens only hits and unclear results are named; the others gave an inactive call. Sampled rows, rich in hits. Any-hit rate of the full collection: about 3%. Unless noted, the call rests on the fitted dose curve; in most records, active means well fitted curve in the direction sought with a large enough effect; inconclusive means small, poorly fitted or top-dose-only effect, or another doubt; inactive means no such curve, though single readings can be large; an effect the other way counts as inactive or inconclusive.

CC1=Nc2cc(C(=O)NCCc3ccc(Cl)cc3)ccc2Sc2ccc(C)cc21	PMP22 txn prim 9.5µM, S16 viability inconclusive
COc1cc2c(cc1-c1c(C)noc1C)ncc1[nH]c(=O)n([C@H](C)c3ccccn3)c12	none (no result: PMP22 txn prim, mTORC1 inh, p53null 32C tox, p53null 39C tox, S16 viability)
COc1ccc(S(=O)(=O)N(C(=O)c2ccncc2)c2ccc3oc(C)c(C(C)=O)c3c2)cc1	PMP22 txn prim 13µM, mTORC1 inh 18µM, OvCa metastasis inconclusive, p53null 39C tox inconclusive, S16 viability inconclusive
CCC1=Nc2cc(C(=O)NC3CCCC3)ccc2Sc2ccc(Br)cc21	PMP22 txn prim 10µM, p53null 39C tox inconclusive, S16 viability inconclusive
CCN(CC)CCn1c(=N)n(CC(O)COc2ccccc2C)c2ccccc21 (stereo unspecified)	PMP22 txn prim inconclusive, mTORC1 inh 11.7µM, OvCa metastasis inconclusive, p53null 39C tox 17.8µM, S16 viability 28.2µM
CCS(=O)(=O)c1ncc(Cl)c(C(=O)N(Cc2ccccc2)Cc2ccco2)n1	PMP22 txn prim 3.2µM, mTORC1 inh 3.3µM, p53null 32C tox inconclusive, p53null 39C tox inconclusive, S16 viability 3.5µM
O=C1CC(c2ccc(Cl)cc2)c2cc3c(cc2N1)OCCO3 (stereo unspecified)	PMP22 txn prim inconclusive
COc1ccc(CCN2C(=O)c3[nH]nc(-c4ccccc4O)c3C2c2cccc(OC)c2)cc1 (stereo unspecified)	PMP22 txn prim inconclusive, mTORC1 inh 15µM, S16 viability inconclusive
CCOc1ccc(-n2c(SCC(=O)NC3CCCCC3)nc3c([nH]c4ccccc43)c2=O)cc1	none
Cc1cc(C)c(-c2n[nH]c3c2C(c2ccccc2F)N(Cc2ccco2)C3=O)c(O)c1 (stereo unspecified)	PMP22 txn prim inconclusive, mTORC1 inh 13µM, p53null 39C tox 16µM
CC(C)Cc1ccc(S(=O)(=O)N2CCC(c3ccncc3)CC2)cc1	PMP22 txn prim inconclusive, mTORC1 inh 18µM, OvCa metastasis inconclusive, p53null 32C tox inconclusive, p53null 39C tox inconclusive, S16 viability inconclusive
COc1cc(OC)cc(C(=O)Nc2cc(-c3nc4ccccc4[nH]3)ccc2C)c1	none
O=C(CCS(=O)(=O)c1ccccc1)N(Cc1cccnc1)c1nc2ccc(F)cc2s1	PMP22 txn prim 10.6µM, mTORC1 inh inconclusive, OvCa metastasis inconclusive, p53null 32C tox inconclusive, S16 viability 4.47µM
CCOC(=O)c1c(C)c(-c2ccccc2)n(CC(=O)Nc2cccc(C)c2C)c1C	PMP22 txn prim inconclusive
Cc1ccccc1OC(=O)c1cc(-c2ccc3c(c2)OCCO3)on1	p53null 32C tox inconclusive, p53null 39C tox inconclusive
COC(=O)N/N=C/c1c(C)nn(-c2cccc(Cl)c2)c1Cl	none (no result: PMP22 txn prim, mTORC1 inh, OvCa metastasis, p53null 39C tox, S16 viability)
CCOc1ccc(S(=O)(=O)N(C(=O)c2ccncc2)c2ccc3oc(C)c(C(=O)OC)c3c2)cc1	PMP22 txn prim inconclusive, mTORC1 inh 5.2µM, p53null 39C tox inconclusive, S16 viability inconclusive
COc1ccc(NC(=O)CSc2nc(-c3cccs3)cc(C(F)(F)F)n2)cc1Cl	PMP22 txn prim inconclusive
O=C(CC1(O)C(=O)N(Cc2ccccc2)c2ccc(Br)cc21)c1ccccc1 (stereo unspecified)	PMP22 txn prim inconclusive, mTORC1 inh inconclusive, p53null 32C tox inconclusive, p53null 39C tox 12.6µM
O=S(=O)(NCC(c1ccco1)S(=O)(=O)c1cccs1)c1ccc(F)c(C(F)(F)F)c1 (stereo unspecified)	PMP22 txn prim 7.3µM, S16 viability 2.5µM
CCCCN(C)CCCNC(=O)Cn1ncc2c3ccccc3n(Cc3cc(C)ccc3C)c2c1=O	PMP22 txn prim inconclusive, OvCa metastasis inconclusive, p53null 39C tox 10µM, S16 viability inconclusive
CCOc1ccc(CCNC(=O)c2cc3cc4cc(OC)ccc4nc3s2)cc1OCC	PMP22 txn prim inconclusive
CCOc1ccc(CNC(=O)CSc2nnc(C)c3c(C)n(-c4ccccc4)nc23)cc1	p53null 39C tox 25.1µM
Cn1c(=O)c2c(nc(NCc3ccccc3)n2Cc2ccccc2Cl)n(C)c1=O	S16 viability inconclusive
CCN1C(=O)C(O)(c2c[nH]c3ccccc23)c2cc(Br)ccc21 (stereo unspecified)	PMP22 txn prim inconclusive
COC(=O)c1c(C)oc2ccc(N(C(=O)c3ccncc3)S(=O)(=O)c3ccc(OC)cc3)cc12	PMP22 txn prim 5.3µM, mTORC1 inh inconclusive, p53null 39C tox inconclusive, S16 viability inconclusive
Cc1ccc(-n2nc3c(N4CCC(C(=O)NCCc5ccccc5)CC4)nnc(C)c3c2C)cc1	PMP22 txn prim inconclusive, S16 viability 28µM
